This note sets out measurements from ChEMBL document CHEMBL1961873, “Compounds: GSK PKIS; Assays: Nanosyn kinase panel” (2012).

Molecules are shown by their SMILES.

The target in experiment [1] is MAP/microtubule affinity-regulating kinase 3 (Homo sapiens) (UniProt P27448). The settings on record: at 1 µM.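 Also: reported values are averaged percent inhibition of MARK3.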
The target of experiment [2] is T1, MAP/microtubule affinity-regulating kinase 4 (Homo sapiens) (UniProt Q96L34).
T1 sequence (whole entry): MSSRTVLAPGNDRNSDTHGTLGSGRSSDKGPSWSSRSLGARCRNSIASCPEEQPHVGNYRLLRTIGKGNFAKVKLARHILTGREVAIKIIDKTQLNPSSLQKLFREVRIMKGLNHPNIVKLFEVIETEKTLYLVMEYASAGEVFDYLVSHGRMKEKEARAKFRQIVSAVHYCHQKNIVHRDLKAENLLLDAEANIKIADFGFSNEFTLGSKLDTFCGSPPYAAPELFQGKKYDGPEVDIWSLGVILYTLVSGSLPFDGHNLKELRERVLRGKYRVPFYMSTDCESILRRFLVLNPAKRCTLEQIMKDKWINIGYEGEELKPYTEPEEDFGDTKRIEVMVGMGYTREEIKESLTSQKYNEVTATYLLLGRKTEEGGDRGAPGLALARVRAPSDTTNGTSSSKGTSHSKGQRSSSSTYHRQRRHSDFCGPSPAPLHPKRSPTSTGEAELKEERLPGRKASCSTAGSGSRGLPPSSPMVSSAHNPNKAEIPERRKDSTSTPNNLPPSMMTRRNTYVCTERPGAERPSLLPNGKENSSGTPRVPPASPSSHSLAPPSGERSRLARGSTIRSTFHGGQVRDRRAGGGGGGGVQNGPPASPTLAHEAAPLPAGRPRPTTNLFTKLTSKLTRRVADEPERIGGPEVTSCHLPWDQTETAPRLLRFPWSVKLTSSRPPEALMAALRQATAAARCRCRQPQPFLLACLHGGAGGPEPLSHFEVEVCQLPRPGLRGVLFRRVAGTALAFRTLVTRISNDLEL
The following applies: at 0.1 µM.

Experiment [3] concerns the target T1, MAP/microtubule affinity-regulating kinase 4 (Homo sapiens). The following applies: at 1 µM.
For experiment [4], the target named is Maternal embryonic leucine zipper kinase (Homo sapiens) (UniProt Q14680). The settings on record: at 0.1 µM.
Sequence of Maternal embryonic leucine zipper kinase (Homo sapiens) (Q14680 whole entry, looked up): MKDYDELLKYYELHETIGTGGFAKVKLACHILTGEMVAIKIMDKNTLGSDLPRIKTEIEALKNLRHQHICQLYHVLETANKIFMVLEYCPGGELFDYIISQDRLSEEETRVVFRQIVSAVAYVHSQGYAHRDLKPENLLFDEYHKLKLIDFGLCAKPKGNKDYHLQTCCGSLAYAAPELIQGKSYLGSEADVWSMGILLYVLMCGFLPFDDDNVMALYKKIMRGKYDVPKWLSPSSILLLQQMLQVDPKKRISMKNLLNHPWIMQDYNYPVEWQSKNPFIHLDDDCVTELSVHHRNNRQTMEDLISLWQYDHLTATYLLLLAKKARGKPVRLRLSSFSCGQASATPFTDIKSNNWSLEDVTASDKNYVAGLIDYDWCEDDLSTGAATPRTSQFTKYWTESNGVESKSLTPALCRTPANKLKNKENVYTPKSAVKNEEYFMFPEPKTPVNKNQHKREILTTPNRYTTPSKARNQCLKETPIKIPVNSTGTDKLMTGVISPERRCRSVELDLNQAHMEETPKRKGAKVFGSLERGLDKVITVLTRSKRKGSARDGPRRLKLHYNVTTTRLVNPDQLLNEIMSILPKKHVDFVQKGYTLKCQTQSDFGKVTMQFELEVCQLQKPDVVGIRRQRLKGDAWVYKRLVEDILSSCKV
Experiment [5] shares this target. The settings on record: at 1 µM.
Experiment [6] has as its target MAP kinase-interacting serine/threonine-protein kinase 1 (Homo sapiens) (UniProt Q9BUB5). The following applies: at 0.1 µM.
Experiment [7] shares this target. The following applies: at 1 µM.
For experiment [8], the target named is MAP kinase-interacting serine/threonine-protein kinase 2 (Homo sapiens) (UniProt Q9HBH9). The settings on record: at 0.1 µM.
The target is the same in experiment [9]. The following applies: at 1 µM.
In experiment [10] the target is Serine/threonine-protein kinase MARK2 (Homo sapiens) (UniProt Q7KZI7). The following applies: at 0.1 µM.
Sequence of Serine/threonine-protein kinase MARK2 (Homo sapiens) (Q7KZI7 whole entry): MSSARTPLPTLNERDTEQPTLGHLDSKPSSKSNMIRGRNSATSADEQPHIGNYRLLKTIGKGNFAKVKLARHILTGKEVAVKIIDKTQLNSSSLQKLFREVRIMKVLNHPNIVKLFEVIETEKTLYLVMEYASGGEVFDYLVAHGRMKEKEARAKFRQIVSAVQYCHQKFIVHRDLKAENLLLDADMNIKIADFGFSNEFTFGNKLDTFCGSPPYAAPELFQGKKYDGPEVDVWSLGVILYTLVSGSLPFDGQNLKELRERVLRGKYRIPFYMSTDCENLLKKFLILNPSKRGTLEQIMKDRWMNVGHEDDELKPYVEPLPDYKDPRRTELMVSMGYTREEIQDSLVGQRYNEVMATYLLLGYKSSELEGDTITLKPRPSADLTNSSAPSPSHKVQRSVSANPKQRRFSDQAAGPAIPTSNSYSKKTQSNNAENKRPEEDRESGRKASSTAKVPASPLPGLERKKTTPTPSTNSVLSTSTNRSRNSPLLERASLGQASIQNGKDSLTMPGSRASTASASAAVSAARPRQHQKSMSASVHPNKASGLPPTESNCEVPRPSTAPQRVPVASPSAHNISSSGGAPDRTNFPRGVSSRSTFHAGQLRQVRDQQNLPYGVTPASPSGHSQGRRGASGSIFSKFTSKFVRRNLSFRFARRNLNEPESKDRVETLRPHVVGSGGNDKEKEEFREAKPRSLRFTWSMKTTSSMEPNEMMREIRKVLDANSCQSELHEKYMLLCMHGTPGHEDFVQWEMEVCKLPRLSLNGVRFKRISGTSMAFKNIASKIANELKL
Experiment [11] shares this target. The settings on record: at 1 µM.
In experiment [12] the target is PAS domain-containing serine/threonine-protein kinase (Homo sapiens) (UniProt Q96RG2). The settings on record: at 0.1 µM.
Sequence of PAS domain-containing serine/threonine-protein kinase (Homo sapiens) (Q96RG2 whole entry, the tested form may be a part): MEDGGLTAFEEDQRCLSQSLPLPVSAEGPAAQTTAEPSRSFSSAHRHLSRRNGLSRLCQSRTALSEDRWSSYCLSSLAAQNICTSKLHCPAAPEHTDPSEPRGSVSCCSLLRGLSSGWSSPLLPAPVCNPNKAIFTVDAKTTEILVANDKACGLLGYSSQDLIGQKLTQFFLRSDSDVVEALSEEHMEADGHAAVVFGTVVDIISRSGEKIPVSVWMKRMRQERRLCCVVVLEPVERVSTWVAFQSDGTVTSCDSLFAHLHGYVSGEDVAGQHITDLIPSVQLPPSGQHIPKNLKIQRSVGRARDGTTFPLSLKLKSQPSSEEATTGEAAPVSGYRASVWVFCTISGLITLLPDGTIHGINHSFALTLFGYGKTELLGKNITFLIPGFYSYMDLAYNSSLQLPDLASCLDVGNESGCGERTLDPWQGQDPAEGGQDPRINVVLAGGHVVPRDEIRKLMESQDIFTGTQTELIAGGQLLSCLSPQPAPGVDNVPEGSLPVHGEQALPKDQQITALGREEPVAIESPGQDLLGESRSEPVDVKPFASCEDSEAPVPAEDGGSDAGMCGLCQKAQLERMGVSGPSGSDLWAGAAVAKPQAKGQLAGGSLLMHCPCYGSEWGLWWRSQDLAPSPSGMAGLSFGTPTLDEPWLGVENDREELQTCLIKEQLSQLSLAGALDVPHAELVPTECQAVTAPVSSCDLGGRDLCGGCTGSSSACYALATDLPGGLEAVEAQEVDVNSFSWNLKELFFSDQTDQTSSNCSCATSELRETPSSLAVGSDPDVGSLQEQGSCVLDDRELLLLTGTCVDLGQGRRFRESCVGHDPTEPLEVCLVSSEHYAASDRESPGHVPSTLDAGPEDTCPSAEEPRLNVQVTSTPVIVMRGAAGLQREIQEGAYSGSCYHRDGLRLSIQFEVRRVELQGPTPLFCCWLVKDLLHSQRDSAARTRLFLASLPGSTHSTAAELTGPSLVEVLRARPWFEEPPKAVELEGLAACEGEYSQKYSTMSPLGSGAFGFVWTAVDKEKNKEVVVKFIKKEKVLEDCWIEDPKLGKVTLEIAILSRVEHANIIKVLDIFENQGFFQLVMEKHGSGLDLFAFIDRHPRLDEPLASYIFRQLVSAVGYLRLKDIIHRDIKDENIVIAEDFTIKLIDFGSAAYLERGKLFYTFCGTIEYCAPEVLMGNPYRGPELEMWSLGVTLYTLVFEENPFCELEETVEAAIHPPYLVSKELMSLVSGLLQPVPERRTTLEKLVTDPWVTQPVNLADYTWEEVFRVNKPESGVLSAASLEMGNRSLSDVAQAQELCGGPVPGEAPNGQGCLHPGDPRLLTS
For experiment [13] the target is unchanged. The following applies: at 1 µM.
Experiment [14] addresses Phosphorylase b kinase gamma catalytic chain, skeletal muscle/heart isoform (Homo sapiens) (UniProt Q16816). The following applies: at 0.1 µM.
The target is the same in experiment [15]. The following applies: at 1 µM.
The target in experiment [16] is T2, Phosphorylase b kinase gamma catalytic chain, liver/testis isoform (Homo sapiens) (UniProt P15735).
T2 sequence (whole entry): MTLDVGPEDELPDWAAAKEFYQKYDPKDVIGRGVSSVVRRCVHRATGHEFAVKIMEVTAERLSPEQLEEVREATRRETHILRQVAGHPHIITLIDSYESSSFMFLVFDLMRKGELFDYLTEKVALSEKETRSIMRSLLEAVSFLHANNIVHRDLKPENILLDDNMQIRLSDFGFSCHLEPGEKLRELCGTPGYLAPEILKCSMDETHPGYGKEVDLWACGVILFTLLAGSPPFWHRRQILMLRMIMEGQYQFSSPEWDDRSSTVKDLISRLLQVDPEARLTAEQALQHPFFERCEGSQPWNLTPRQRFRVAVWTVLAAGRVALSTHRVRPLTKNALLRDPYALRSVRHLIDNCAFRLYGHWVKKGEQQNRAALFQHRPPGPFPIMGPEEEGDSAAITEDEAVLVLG
The settings on record: at 0.1 µM.

The target in experiment [17] is T2, Phosphorylase b kinase gamma catalytic chain, liver/testis isoform (Homo sapiens). The following applies: at 1 µM.
The target of experiment [18] is Serine/threonine-protein kinase pim-1 (Homo sapiens) (UniProt P11309). The settings on record: at 0.1 µM.
Sequence of Serine/threonine-protein kinase pim-1 (Homo sapiens) (P11309 whole entry, looked up): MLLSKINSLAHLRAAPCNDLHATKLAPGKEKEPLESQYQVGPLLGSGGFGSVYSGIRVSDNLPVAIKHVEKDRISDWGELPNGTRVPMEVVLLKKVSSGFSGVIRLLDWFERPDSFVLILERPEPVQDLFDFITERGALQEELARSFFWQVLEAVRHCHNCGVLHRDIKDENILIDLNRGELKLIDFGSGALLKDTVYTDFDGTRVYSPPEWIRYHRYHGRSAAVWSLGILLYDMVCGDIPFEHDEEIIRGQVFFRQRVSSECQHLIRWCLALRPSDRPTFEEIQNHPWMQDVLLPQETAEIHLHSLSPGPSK
Experiment [19] has the same target. The settings on record: at 1 µM.
Experiment [20] deals with Serine/threonine-protein kinase pim-2 (Homo sapiens) (UniProt Q9P1W9). The settings on record: at 0.1 µM.
Sequence of Serine/threonine-protein kinase pim-2 (Homo sapiens) (Q9P1W9 whole entry, looked up): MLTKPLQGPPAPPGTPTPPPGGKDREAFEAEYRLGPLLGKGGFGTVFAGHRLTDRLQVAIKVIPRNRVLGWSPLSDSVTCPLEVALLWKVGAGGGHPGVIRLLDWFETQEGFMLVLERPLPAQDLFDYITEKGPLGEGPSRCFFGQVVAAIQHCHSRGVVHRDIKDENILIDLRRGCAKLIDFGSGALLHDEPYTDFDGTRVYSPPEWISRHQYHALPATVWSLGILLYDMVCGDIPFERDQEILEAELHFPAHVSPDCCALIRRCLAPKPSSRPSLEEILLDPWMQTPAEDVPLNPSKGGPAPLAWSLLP

Sequence of MAP kinase-interacting serine/threonine-protein kinase 1 (Homo sapiens) (Q9BUB5 whole entry, looked up): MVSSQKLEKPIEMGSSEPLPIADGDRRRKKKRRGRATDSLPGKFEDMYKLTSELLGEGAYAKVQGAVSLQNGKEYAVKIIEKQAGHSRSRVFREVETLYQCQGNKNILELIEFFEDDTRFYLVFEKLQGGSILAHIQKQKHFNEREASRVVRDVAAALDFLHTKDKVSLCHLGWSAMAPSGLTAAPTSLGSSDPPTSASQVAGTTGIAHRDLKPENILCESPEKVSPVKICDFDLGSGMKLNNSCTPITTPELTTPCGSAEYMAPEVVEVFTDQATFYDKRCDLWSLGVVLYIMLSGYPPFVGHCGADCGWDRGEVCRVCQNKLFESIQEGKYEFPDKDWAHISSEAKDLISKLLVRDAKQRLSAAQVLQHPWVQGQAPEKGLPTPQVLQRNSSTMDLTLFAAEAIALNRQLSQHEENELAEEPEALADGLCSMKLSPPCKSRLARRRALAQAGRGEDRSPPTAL
Sequence of Phosphorylase b kinase gamma catalytic chain, skeletal muscle/heart isoform (Homo sapiens) (Q16816 whole entry, looked up, canonical isoform): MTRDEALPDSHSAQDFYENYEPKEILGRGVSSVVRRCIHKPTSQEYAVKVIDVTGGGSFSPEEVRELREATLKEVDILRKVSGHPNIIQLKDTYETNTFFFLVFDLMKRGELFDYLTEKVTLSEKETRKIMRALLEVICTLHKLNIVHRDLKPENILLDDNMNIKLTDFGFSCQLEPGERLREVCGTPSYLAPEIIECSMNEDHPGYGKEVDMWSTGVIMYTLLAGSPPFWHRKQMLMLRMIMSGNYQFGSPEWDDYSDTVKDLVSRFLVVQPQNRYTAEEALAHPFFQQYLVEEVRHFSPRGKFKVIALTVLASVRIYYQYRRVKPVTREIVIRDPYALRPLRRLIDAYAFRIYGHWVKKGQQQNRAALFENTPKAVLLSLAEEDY
Sequence of MAP/microtubule affinity-regulating kinase 3 (Homo sapiens) (P27448 whole entry, looked up): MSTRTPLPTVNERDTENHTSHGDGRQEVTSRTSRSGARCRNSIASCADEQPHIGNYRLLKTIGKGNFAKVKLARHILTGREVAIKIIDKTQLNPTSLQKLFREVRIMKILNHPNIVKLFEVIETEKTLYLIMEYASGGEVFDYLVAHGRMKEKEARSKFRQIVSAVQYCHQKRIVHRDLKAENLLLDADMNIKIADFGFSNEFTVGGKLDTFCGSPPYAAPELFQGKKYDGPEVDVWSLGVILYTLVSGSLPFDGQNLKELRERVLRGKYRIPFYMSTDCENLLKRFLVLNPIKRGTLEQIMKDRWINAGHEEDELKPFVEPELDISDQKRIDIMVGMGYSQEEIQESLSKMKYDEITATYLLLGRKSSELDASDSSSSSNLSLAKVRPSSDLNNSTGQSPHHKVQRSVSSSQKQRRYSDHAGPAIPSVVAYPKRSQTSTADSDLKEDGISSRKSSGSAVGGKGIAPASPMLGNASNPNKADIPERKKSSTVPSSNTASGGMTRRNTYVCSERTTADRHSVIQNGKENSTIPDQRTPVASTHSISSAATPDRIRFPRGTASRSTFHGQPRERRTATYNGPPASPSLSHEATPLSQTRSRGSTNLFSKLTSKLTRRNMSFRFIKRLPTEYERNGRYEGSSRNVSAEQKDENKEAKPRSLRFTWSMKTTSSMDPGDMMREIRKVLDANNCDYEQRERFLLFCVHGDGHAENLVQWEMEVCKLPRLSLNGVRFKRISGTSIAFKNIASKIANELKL

What is called inhibition is the drop in the measured response relative to a control, in per cent. Turning to `N#Cc1c(NC(=O)c2ccc(F)cc2)sc2c1CCCC2`, the inhibition in experiment [1] is 1.66%; in [2], 0.11%; in experiment [3] it was 1.29%; in experiment [4] it was 0.18%; in experiment [5] it was 5.26%; in experiment [6] it was 0.47%. The inhibition in [7] was 1.91%; in experiment [8], 0.57%; in experiment [9] it was 1.1%; in experiment [10] it was 0.6%; in [11], 0%; in [12], -0.36%. Besides, the inhibition in experiment [13] was 0.96%; in [14] it was 1.21%; in experiment [15], 2.76%; in experiment [16] it was 1%; in [17] it was 1.36%; in experiment [18], -1.04%. The inhibition was -0.95% in experiment [19] and -0.39% in [20].
Consider `Cc1ccc(O)cc1Nc1ccnc2cc(-c3ccccn3)ccc12`, for which the inhibition in experiment [1] was 10.8%; in experiment [2], 2.1%; in [3], 3.98%; in experiment [4], 1.72%; in [5], 3.79%; in [6], 3.8%. Moreover, the inhibition came to 6.21% in [7]; 1.72% in [8]; 4.94% in experiment [9]; 0.54% in [10]; 4.34% in experiment [11]; 0.71% in experiment [12]. For the same compound, the inhibition was -0.05% in [13]; 2.23% in experiment [14]; 9.36% in experiment [15]; 5.58% in [16]; 2.55% in experiment [17]; 0.67% in [18]. For the same compound, the inhibition in [19] was 3.79%; in [20], 0.49%.
Regarding `CCN1CCC(CC(=O)Nc2n[nH]c3nnc(-c4cccc(F)c4F)cc23)CC1`, the inhibition in experiment [1] is 2.57%; in experiment [2] it was 2.32%; in [3], 2.11%; in experiment [4] it was 3.71%; in [5], 2.39%; in experiment [6], 1.66%. Also, the inhibition in [7] is 2.05%; in experiment [8] it was 1.98%; in [9], 2.98%; in [10] it was -2.03%; in experiment [11] it was 1.15%; in experiment [12], 0.77%. The inhibition in experiment [13] came out at 1.59%; in [14], 5.02%; in experiment [15], 5.09%; in experiment [16] it was 3.86%; in experiment [17] it was 4.27%; in experiment [18], 0.56%. The inhibition in [19] came out at 0.7%; in [20], 0.39%.
Consider `COC(=O)c1sc(-n2cnc3cc(OC)c(OC)cc32)cc1OCc1ccccc1C(F)(F)F`, for which the inhibition in experiment [1] is 3.04%; in experiment [2], 2.41%; in [3], 4.85%; in experiment [4], 4.31%; in experiment [5], 12.6%; in [6], 3.55%. In addition, the inhibition in [7] is 3.3%; in experiment [8], 0.22%; in experiment [9] it was -0.04%; in experiment [10], -1.89%; in experiment [11], 2.26%; in experiment [12], -1.52%. The inhibition in experiment [13] is -2.77%; in experiment [14] it was 4.45%; in experiment [15] it was 5.4%; in experiment [16], 4.03%; in [17], 0.9%; in experiment [18] it was 0.49%. Besides, the inhibition was determined as 1% in experiment [19] and 0.49% in experiment [20].
Turning to `CNC(=O)c1cc(-c2ccc(F)cc2)cc(-c2ccc(S(=O)(=O)N3CCCC3)cc2)c1N`, the inhibition in [1] is 2.91%; in [2], 0.61%; in experiment [3], 1.19%; in experiment [4] it was 4.19%; in experiment [5] it was 3.17%; in experiment [6], 0.63%. In addition, the inhibition is 0.76% in [7]; -0.84% in [8]; -0.59% in experiment [9]; 2.35% in [10]; 1.52% in experiment [11]; 0.47% in [12]. For the same compound, the inhibition is -0.16% in [13]; 2.9% in experiment [14]; 4.24% in experiment [15]; 3.8% in experiment [16]; 3.18% in [17]; 0.06% in [18]. Moreover, the inhibition in experiment [19] is 0.44%; in [20] it was -0.39%.
Take `COc1cc2ncn(-c3cc(OCc4ccccc4C(F)(F)F)c(C(=O)N(C)C)s3)c2cc1OC`: the inhibition in [1] is 3.36%; in [2], -0.78%; in experiment [3], 0.92%; in experiment [4] it was 2.15%; in experiment [5], 1.97%; in [6] it was 0.52%. In addition, the inhibition was 3.31% in experiment [7]; -0.13% in [8]; 2.71% in [9]; -2.4% in experiment [10]; -0.58% in experiment [11]; -1.08% in [12]. In addition, the inhibition in experiment [13] was 0.41%; in experiment [14] it was -0.58%; in experiment [15], 1.87%; in experiment [16], -1.54%; in experiment [17], -0.32%; in experiment [18] it was 0.36%. The values for the inhibition in experiment [19] and in [20] were -0.31% and -0.26%, respectively.
`CNC(=O)c1cncc(/C=C/c2ccccc2Cl)c1`: the inhibition is -4.55% in experiment [1]; -0.44% in experiment [2]; 2.25% in [3]; 0.11% in experiment [4]; -3.52% in experiment [5]; 4.17% in experiment [6]. The inhibition was 23.1% in [7]; 6.83% in experiment [8]; 17.6% in experiment [9]; 1.5% in [10]; 0.58% in experiment [11]; 1.8% in experiment [12]. The inhibition in [13] is 4.02%; in experiment [14], -1.06%; in experiment [15], 2.44%; in experiment [16], 1.88%; in experiment [17] it was 5.64%; in experiment [18] it was 0.54%. Also, the inhibition in experiment [19] worked out at 0.89%; in experiment [20], 0.13%.
